Measurements reported in PubChem BioAssay (NCI).
This is part of a sample that, as a whole, favours compounds with a hit. Of some 79,000 tested, about 15% had one in any assay. Activity calls are given as the source filed them. No stated cut-off is given here; in the data, active means growth inhibition above about 70%; inactive means the rest.

Assays:
[1] = NCI Yeast Anticancer Drug Screen. Data for the wt2 strain (AID 169);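 further: 0% = growth of vehicle-treated yeast cultures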; conditions: S. cerevisiae wt2 strain growth inhibition, stronger effect = higher value
In short: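 Read-out: growth inhibition versus vehicle-treated control cultures after compound exposure of the yeast strain.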

[2] = NCI Yeast Anticancer Drug Screen. Data for the mlh1 strain (AID 171);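 further: 0% = growth of vehicle-treated control cultures of the same strain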; conditions: S. cerevisiae mlh1 strain growth inhibition, stronger effect = higher value
In short: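 Read-out: growth inhibition versus vehicle controls. Strain: engineered yeast with a defined DNA repair or cell cycle defect, compound-treated.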

[3] = NCI Yeast Anticancer Drug Screen. Data for the sgs1 strain (AID 173);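 further: 0% = growth of vehicle-only control cultures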; conditions: S. cerevisiae sgs1 mutant, stronger effect = higher value
In short: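 Read-out: yeast growth inhibition relative to vehicle controls, following compound exposure of a strain with a defined DNA repair/cell cycle alteration.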

[4] = NCI Yeast Anticancer Drug Screen. Data for the mlh1 rad18 strain (AID 175); conditions: S. cerevisiae mlh1 rad18 strain growth inhibition, stronger effect = higher value
In short: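 Yeast w/ defined DNA-repair lesions; compound exposure; growth vs vehicle controls → % inhibition.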

[5] = NCI Yeast Anticancer Drug Screen. Data for the rad18 strain (AID 177); conditions: S. cerevisiae rad18 mutant growth inhibition, stronger effect = higher value
In short: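 Readout: growth inhibition vs vehicle controls. Cells: genetically altered yeast strain, DNA repair defect.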

[6] = NCI Yeast Anticancer Drug Screen. Data for the rad52 strain (AID 147);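 further: 0% = growth of vehicle-treated control cultures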; conditions: S. cerevisiae rad52 mutant growth inhibition, stronger effect = higher value
In short: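 Read-out: growth inhibition versus vehicle-treated controls. Cells were a DNA repair-deficient yeast strain treated with compounds.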

[7] = NCI Yeast Anticancer Drug Screen. Data for the wt1 strain (AID 149);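 further: 0% = growth of vehicle-treated wt1 cultures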; conditions: S. cerevisiae wt1 strain (SPY 50644) growth inhibition, stronger effect = higher value
In short: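 Vehicle-normalised growth inhibition; strain wt1; compound exposure.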

[8] = NCI Yeast Anticancer Drug Screen. Data for the rad50EPP+ strain (AID 151);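 further: 0% = growth of vehicle-treated control cultures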; conditions: S. cerevisiae rad50 mutant strain, stronger effect = higher value
In short: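 Growth inhibition read against vehicle controls in rad50EPP+ yeast, a strain altered in DNA damage repair, after compound exposure.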

[9] = NCI Yeast Anticancer Drug Screen. Data for the mgt1 strain (AID 153); conditions: S. cerevisiae mgt1 mutant growth inhibition, stronger effect = higher value
In short: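 mgt1 yeast grown with test compound; read-out is growth inhibition versus vehicle-treated cultures.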

[10] = NCI Yeast Anticancer Drug Screen. Data for the rad50 strain (AID 155);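 further: 0% = growth of vehicle-only cultures of the same strain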; conditions: S. cerevisiae rad50 strain growth inhibition, stronger effect = higher value
In short: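 A DNA repair-deficient yeast mutant serves as the test organism; compound-induced growth inhibition is calculated against vehicle-treated cells.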

[11] = NCI Yeast Anticancer Drug Screen. Data for the mec2-1 strain (AID 157); conditions: S. cerevisiae mec2-1 strain, stronger effect = higher value
In short: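 Yeast mec2-1 mutant treated with compound. Readout: growth inhibition vs vehicle controls.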

[12] = NCI Yeast Anticancer Drug Screen. Data for the rad14 strain (AID 159);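 further: 0% = growth of vehicle-treated control cultures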; conditions: S. cerevisiae rad14 strain growth inhibition, stronger effect = higher value
In short: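 Vehicle-treated cultures served as the baseline for growth inhibition of a DNA repair-mutant yeast strain exposed to each compound.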

[13] = NCI Yeast Anticancer Drug Screen. Data for the sgs1 mgt1 strain (AID 161);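 further: 0% = growth of cultures given vehicle only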; conditions: S. cerevisiae sgs1 mgt1 strain, stronger effect = higher value
In short: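 Mutant yeast exposed to compound; growth scored against vehicle-only wells.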

[14] = NCI Yeast Anticancer Drug Screen. Data for the CLN2oe strain (AID 163);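 further: 0% = growth of vehicle-only control cultures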; conditions: S. cerevisiae CLN2oe strain, stronger effect = higher value
In short: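 Read-out: yeast growth inhibition, expressed relative to vehicle-only controls. The strain bears an engineered cell-cycle alteration.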

[15] = NCI Yeast Anticancer Drug Screen. Data for the cln2 rad14 strain (AID 165);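 further: 0% = growth equal to vehicle treated cultures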; conditions: S. cerevisiae cln2 rad14 strain, stronger effect = higher value
In short: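 cln2 rad14 yeast strain; compound exposure; growth inhibition read vs vehicle controls.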

[16] = NCI Yeast Anticancer Drug Screen. Data for the bub3 strain (AID 167); conditions: S. cerevisiae bub3 mutant strain, stronger effect = higher value
In short: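 Inhibition values come from growth of compound-treated mutant yeast normalised to vehicle-treated controls.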

[17] = at 5.0 µM (retest, dose inferred, filed as 0.5)
[18] = at 50.0 µM (retest, dose inferred, filed as 5.0)

Measured: growth inhibition

Cc1ccc(S/N=C\c2ccccc2O)cc1
active: [4]; at 50.0 µM 94.3%
inactive: [1]; at 1.2 µM 4% | [1]; at 3.7 µM 4% | [1]; at 11.0 µM 5% | [1]; at 33.0 µM 0% | [1]; at 100.0 µM -1% | [2]; at 1.2 µM 9% | [2]; at 3.7 µM 2% | [2]; at 11.0 µM -2% | [2]; at 33.0 µM 0% | [2]; at 100.0 µM 1% | [3]; at 1.2 µM 3% | [3]; at 3.7 µM 7% | [3]; at 11.0 µM 7% | [3]; at 33.0 µM 9% | [3]; at 100.0 µM 6% | [4]; [17] -112% | [4]; [18] 31% | [5]; at 1.2 µM -1% | [5]; at 3.7 µM 0% | [5]; at 11.0 µM 0% | [5]; at 33.0 µM 1% | [5]; at 100.0 µM 9%

Oc1ccc(NCn2c(=S)sc3ccccc32)cc1
active: [6]; at 100.0 µM 97% | [7]; at 100.0 µM 97% | [8]; at 100.0 µM 82% | [9]; at 33.0 µM 87% | [9]; at 100.0 µM 98% | [10]; [18] 100% | [10]; at 100.0 µM 95% | [11]; at 33.0 µM 84% | [11]; [18] 100% | [11]; at 50.0 µM 73.8% | [11]; at 100.0 µM 99% | [12]; at 100.0 µM 98% | [13]; [18] 99% | [13]; at 50.0 µM 91.2% | [14]; at 100.0 µM 97% | [15]; [18] 98% | [16]; [18] 98% | [16]; at 50.0 µM 73.2% | [16]; at 100.0 µM 98% | [1]; at 100.0 µM 97% | [2]; at 100.0 µM 97% | [3]; at 100.0 µM 96% | [4]; [18] 100% | [5]; at 100.0 µM 96%
inactive: [6]; at 1.2 µM -1% | [6]; at 3.7 µM -10% | [6]; at 11.0 µM -7% | [6]; at 33.0 µM 38% | [7]; at 1.2 µM -24% | [7]; at 3.7 µM -17% | [7]; at 11.0 µM -16% | [7]; at 33.0 µM 29% | [8]; at 1.2 µM -6% | [8]; at 3.7 µM -21% | [8]; at 11.0 µM -25% | [8]; at 33.0 µM -16% | [9]; at 1.2 µM 14% | [9]; at 3.7 µM 17% | [9]; at 11.0 µM 37% | [10]; at 1.2 µM -2% | [10]; at 3.7 µM 12% | [10]; [17] 62% | [10]; at 11.0 µM 5% | [10]; at 33.0 µM 42% | [10]; at 50.0 µM 58.5% | [11]; at 1.2 µM 19% | [11]; at 3.7 µM 27% | [11]; [17] 63% | [11]; at 11.0 µM 26% | [12]; at 1.2 µM -11% | [12]; at 3.7 µM -8% | [12]; at 11.0 µM -6% | [12]; at 33.0 µM 62% | [13]; [17] 2% | [14]; at 1.2 µM -16% | [14]; at 3.7 µM -13% | [14]; at 11.0 µM -32% | [14]; at 33.0 µM 34% | [15]; [17] 58% | [15]; at 50.0 µM 40% | [16]; at 1.2 µM 14% | [16]; at 3.7 µM 32% | [16]; [17] 32% | [16]; at 11.0 µM 26% | [16]; at 33.0 µM 68% | [1]; at 1.2 µM -28% | [1]; at 3.7 µM -14% | [1]; at 11.0 µM -10% | [1]; at 33.0 µM 64% | [2]; at 1.2 µM -44% | [2]; at 3.7 µM -23% | [2]; at 11.0 µM -9% | [2]; at 33.0 µM 63% | [3]; at 1.2 µM 4% | [3]; at 3.7 µM 5% | [3]; at 11.0 µM 4% | [3]; at 33.0 µM 69% | [4]; [17] 51% | [4]; at 50.0 µM 63% | [5]; at 1.2 µM -1% | [5]; at 3.7 µM -5% | [5]; at 11.0 µM -11% | [5]; at 33.0 µM 48%
